# Measurements as given in PubChem BioAssay AID493056 (National Center for Advancing Translational Sciences (NCATS), 2011).
# About 2,400 (0.67%) of roughly 360,000 compounds were called active. Rule as the data show it: active = enhancement above about 30%; inactive = the rest. The full list was thinned out, with actives kept by preference.
# Biological target: Thyrotropin-releasing hormone receptor (Homo sapiens) (UniProt P34981)
# Experiment: qHTS for Small Molecule Agonists and Allosteric Enhancers of Human TRH Receptor: Primary Screen for Enhancers; also: 0% is about no effect
# Settings: TRHR cells, fluo-8 calcium fluorescence, EC20 TRH enhancement; at 2 µM; hits give high values
# Method in brief: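 TRHR-expressing cells loaded with fluo-8 calcium dye were read kinetically (ex 480/em 530) during compound addition, then stimulated with an EC20 of TRH (10 nM final). Enhancement of the Gq-mediated intracellular calcium response was scored.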
# Chain of Thyrotropin-releasing hormone receptor (Homo sapiens) (P34981 whole entry, looked up): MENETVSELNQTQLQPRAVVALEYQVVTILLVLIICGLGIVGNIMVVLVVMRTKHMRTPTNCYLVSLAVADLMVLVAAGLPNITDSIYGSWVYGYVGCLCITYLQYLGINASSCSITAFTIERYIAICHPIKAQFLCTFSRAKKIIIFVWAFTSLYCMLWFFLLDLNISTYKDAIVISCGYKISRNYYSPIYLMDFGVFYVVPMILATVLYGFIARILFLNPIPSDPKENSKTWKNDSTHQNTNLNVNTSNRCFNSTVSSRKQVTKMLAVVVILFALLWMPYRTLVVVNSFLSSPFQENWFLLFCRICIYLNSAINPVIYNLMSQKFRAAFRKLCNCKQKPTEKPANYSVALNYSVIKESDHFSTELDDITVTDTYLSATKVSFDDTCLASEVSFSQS
row,Compound,enhancement
1,CC(C(=O)N(C)CC(=O)Nc1ccccc1C(F)(F)F)N1C(=O)c2ccccc2C1=O (stereo not drawn),35.3% (active)
2,Cc1cccc(Cc2c(C)nc3nc(SCc4ccccc4Cl)nn3c2C)c1,-3.69% (inactive)
3,O=C(Cn1nc(Cc2cccnc2)c2ccccc2c1=O)NCC1COc2ccccc2O1 (stereo not drawn),0.892% (inactive)
4,CSCC(=O)N1CCCC(C(=O)c2cc(F)ccc2F)C1 (stereo not drawn),-3.7% (inactive)
5,COc1ccc(-c2nc3sc(CCNS(=O)(=O)c4ccc(F)c(C)c4)c(C)n3n2)cc1,-2.89% (inactive)
6,O=c1cc(CSc2ncn[nH]2)[nH]c2ccc(F)cc12,0.991% (inactive)
7,N#Cc1c(N)nc2c3c(sc(=N)c2c1N)NC(=O)CC3c1ccccc1Cl (stereo not drawn),2.83% (inactive)
8,Cc1ccccc1NC(=O)Cn1c(=O)n(CCCCC(=O)NCc2ccccc2Cl)c(=O)c2ccccc21,2.95% (inactive)
9,Cc1c(CN2CCC(CO)(CCOc3ccccc3)CC2)[nH]c2ccc(Cl)cc12,35.6% (active)
10,C/C(=N\NC(=O)c1cccc([N+](=O)[O-])c1)c1cccnc1,3.55% (inactive)
11,CCOC(=O)c1sc(NC(=O)/C=C/c2ccc(C(C)C)cc2)c(C(=O)OCC)c1C,0.66% (inactive)
12,CCOC(=O)c1cc(NC(=O)c2ccc(F)cc2)c(=O)n2c1oc1ccccc12,-6.78% (inactive)
13,C[n+]1ccc(C(=O)NCc2ccccc2)cc1,-9.31% (inactive)
14,COc1ccc(Cl)cc1NC(=O)CN(C)Cc1ccc(OC)c(OC)c1,56.6% (active)
15,CC(=O)N1CCN(C(=O)c2cc(-c3ccc(Cl)s3)nc3ccccc23)CC1,2.16% (inactive)
16,CCc1[nH]nc(C(=O)N2CCCC(CO)(Cc3ccc(F)cc3F)C2)c1C (stereo not drawn),-3.46% (inactive)
17,CN(C)S(=O)(=O)c1cccc(NC(=O)COc2ccc3ccccc3c2)c1,-1.36% (inactive)
18,Nn1c(SCC(=O)Nc2nccs2)nnc1-c1ccco1,4.24% (inactive)
19,O=S(=O)(c1ccccc1)c1nc(-c2ccccc2F)oc1NCc1cccnc1,0.0883% (inactive)
20,O=C1C(=O)N(CCCO)C(c2ccccc2)/C1=C(\O)c1ccc(Br)cc1 (stereo not drawn),46.2% (active)
21,Cc1cc2c(s1)c1cnn(Cc3c(F)cccc3Cl)c(=O)c1n2C,10.5% (inactive)
22,Cc1cc(N)n2nc(-c3ccc(C(C)(C)C)cc3)cc2n1,1.1% (inactive)

row,Compound,enhancement
1,CCN(CC)S(=O)(=O)N1CCC(C(=O)NC(C)CCc2ccccc2)CC1 (stereo not drawn),5.01% (inactive)
2,N#CN1CCC(NS(=O)(=O)c2cccc(F)c2)C1 (stereo not drawn),-3.49% (inactive)
3,Cn1nnnc1Sc1ncnc2scc(-c3ccccc3[N+](=O)[O-])c12,-1.81% (inactive)
4,O=C(Nc1nnc(C2CC(=O)N(c3ccc(Cl)cc3)C2)s1)c1ccco1 (stereo not drawn),-3.65% (inactive)
5,Nc1ncc(S(=O)(=O)Nc2ccc(OC(F)(F)F)cc2)cn1,-5.87% (inactive)
6,Cc1cc(C)cc(NS(=O)(=O)c2ccc(-c3cc(C)no3)s2)c1,-5.49% (inactive)
7,COc1ccc(NC(=O)c2sc3nc(-c4cc5cccc(OC)c5oc4=O)[nH]c(=O)c3c2C)cc1,8.15% (inactive)
8,CCOC(=O)c1sc(NC(=O)CSc2nc(O)c(Cc3ccccc3)c(=O)[nH]2)nc1C,0.15% (inactive)
9,COc1ccc2oc(=O)c(-c3cn4c(n3)sc3cc(OC)ccc34)cc2c1,1.26% (inactive)
10,Cc1ccc(C)c(OCC(=O)Nc2sc3c(c2C#N)CCCC3)c1C,0.637% (inactive)
11,CCN1CCC(N(Cc2ccc(F)cc2)C(=O)Nc2cc(C)ccc2C)CC1,10% (inactive)
12,CSc1ncc(C(=O)NCc2ccccc2Cl)c(C(F)(F)F)n1,-4.14% (inactive)
13,COc1ccc(NC(=O)CSc2nc3ccccc3[nH]2)cc1,39.7% (active)
14,O=S(=O)(c1ccc2c(c1)OCCO2)N1CCN(S(=O)(=O)c2cc(F)ccc2F)CC1,6.77% (inactive)
15,Cc1csc(SCC(=O)Nc2sccc2C#N)n1,-4.36% (inactive)
16,O=C(Nc1ccc(F)cc1)c1cccnc1N1CCOCC1,-2.71% (inactive)
17,O=C(C1Cc2ccccc2CN1C(=O)c1ccco1)N1CCN(c2ccccc2)CC1 (stereo not drawn),36% (active)
18,CCOC(=O)c1cc(-c2ccccc2)n(CCC(=O)Nc2ccccc2CC)c1C,14% (inactive)
19,COc1ccc(NC(=O)CSc2ncnc3[nH]ncc23)cc1,3.87% (inactive)
20,O=c1c2cccnc2n(Cc2cccc(F)c2)c(=O)n1Cc1ccccc1Cl,-4.81% (inactive)
21,COC(=O)c1cccc(Cn2nnc3sc4c(c3c2=O)CCC(C(C)(C)C)C4)c1 (stereo not drawn),-1.23% (inactive)
22,CCCn1c(C2CCCN2c2nc(-c3ccc(OC)cc3)cs2)nc2ccccc21 (stereo not drawn),-1.81% (inactive)

row,Compound,enhancement
1,COc1cccc(NC(=O)CN2C(=O)c3ccccc3Sc3ncccc32)c1,2.38% (inactive)
2,CCOc1ccc(CCNC(=O)c2ccc3c(c2)sc2nc(-c4ccc(F)cc4)cn23)cc1OCC,0.915% (inactive)
3,Cc1ccc(Cl)cc1N1CCN(C(=O)C2CCC(CNS(=O)(=O)c3cccs3)CC2)CC1 (stereo not drawn),4.4% (inactive)
4,Cc1ccc(NC(=O)c2cn3c4c(ccc(Cl)c4c2=O)OC(C)C3)cc1C (stereo not drawn),6.65% (inactive)
5,O=C(CC1SC(N2CCCC2)=NC1=O)Nc1ccc(C(=O)NCCc2ccc(F)cc2)cc1 (stereo not drawn),33.4% (active)
6,CC1=NCCN1S(=O)(=O)c1cccc([N+](=O)[O-])c1,18.4% (inactive)
7,CC1=CC(C)(C)N(C(=O)CSc2nnc(-c3ccccc3)o2)c2ccc(C)cc21,35.8% (active)
8,O=C1NC(c2ccccc2)Oc2ccccc21 (stereo not drawn),36.1% (active)
9,O=C(CCl)NNc1nc(-c2ccccc2)c2cc(Cl)ccc2n1,32.4% (active)
10,CCn1c(SCC(=O)N(C)C2CCS(=O)(=O)C2)nnc1-c1cccs1 (stereo not drawn),2.93% (inactive)
11,CCc1ccc(/C=C2\SC(N3CCOCC3)=NC2=O)cc1,38.7% (active)
12,CCCCn1c(N)c(N(CCOC)C(=O)c2cccc(S(=O)(=O)N(C)c3ccccc3)c2)c(=O)[nH]c1=O,-3.31% (inactive)
13,COc1ccc(CNC(=O)c2cc3cccc(OC)c3oc2=O)cc1,5.25% (inactive)
14,COc1cccc(-n2cc(C(=O)NCc3cccc(Cl)c3)c3ccccc3c2=O)c1,-3.45% (inactive)
15,COc1ccc(CCNC(=O)CCCn2c(=O)c3ccccc3n(Cc3ccc(F)cc3Cl)c2=O)cc1OC,4.63% (inactive)
16,CCn1c(=O)c(=O)n(CC)c2cc(N3CCCCC3)c(NC(=O)c3ccc(Cl)cc3)cc21,4.4% (inactive)
17,CCN1CCN(Cc2c(O)ccc3oc(C)c(C(=O)Nc4ccc(C)cc4C)c23)CC1,4.91% (inactive)
18,Cc1cc(-c2ccccc2)n2nc(-c3ccccc3)cc2n1,33% (active)
19,CCn1nc(C)c(CNC(=O)C2CCC(=O)N(Cc3cccc(F)c3)C2)c1C (stereo not drawn),31.7% (active)
20,CC(C)C[C@H](NC(=O)NCCc1ccc(Cl)cc1)C(=O)O,-5.99% (inactive)
21,O=C(Cc1ccccc1)Nc1sc2c(c1C(=O)Nc1ccc(Br)cc1)CCC2,1% (inactive)
22,CCOc1ccc(CNC(=O)c2cc(=O)[nH]c3ccc(S(=O)(=O)N4CCCCC4)cc23)cc1,5.17% (inactive)

row,Compound,enhancement
1,Cc1csc2nc(COc3ccc(NC(=O)COc4ccccc4)cc3)cc(=O)n12,-0.546% (inactive)
2,O=C(c1ccccn1)c1ncc(C(F)(F)F)cc1Cl,1.39% (inactive)
3,CCc1ccc(NC(=O)c2cc(S(=O)(=O)NC3CCCCCC3)ccc2F)cc1,3.53% (inactive)
4,CCOc1cc(CN2CCCC(CO)(Cc3ccc(F)cc3F)C2)ccc1OC (stereo not drawn),45.4% (active)
5,CCC(=O)N1c2ccccc2CC1C(=O)N1CCN(c2ccccc2)CC1 (stereo not drawn),-2.98% (inactive)
6,O=c1c(=O)n(Cc2c(F)cccc2Cl)ccn1Cc1ccccc1,6.97% (inactive)
7,CCOC(=O)C1CCN(C(=O)C2(NC(=O)Nc3cccc(F)c3)CCCCC2)CC1,34.3% (active)
8,COc1ccccc1C(=O)NCC(=O)NCCSc1ccc(Br)cc1,0.828% (inactive)
9,Cc1oc(-c2ccccc2F)nc1CN1CCC(C(=O)NCCc2ccc(Cl)cc2)CC1,31.8% (active)
10,COC(=O)c1cc(N2CCNCC2)nc2ccccc12,50.7% (active)
11,O=C(c1ccc2c(c1)N(Cc1ccccc1F)C(=O)c1ccccc1S2(=O)=O)N1CCOCC1,16.1% (inactive)
12,C=CCO/N=C/C1=C(O)C(C(=O)OC)C(C)(C)CC1=O (stereo not drawn),-2.52% (inactive)
13,COc1ccc2c(c1)C=C(C(=O)NCc1cc(Br)ccc1OC)CO2,-3.71% (inactive)
14,CCc1nn(CC(=O)N2CCN(c3cccc(C(F)(F)F)c3)CC2)c(=O)c2cc3occc3n12,6.05% (inactive)
15,c1cnc(N2CCN(c3ccc4ccccc4n3)CC2)nc1,45.5% (active)
16,O=C(CNC(=O)c1ccc(Cl)cc1Cl)OC(C(=O)Nc1cc(C(F)(F)F)ccc1Cl)c1ccccc1 (stereo not drawn),10.6% (inactive)
17,CN(C)S(=O)(=O)c1ccc(C(=O)N(Cc2cccnc2)c2nc3c(F)cc(F)cc3s2)cc1,-9.57% (inactive)
18,COc1ccc(-c2c3c(=O)n(C)c(=O)n(C)c3c3c(C)nc4ccccc4n23)cc1,-1.08% (inactive)
19,Cc1cc(NS(=O)(=O)c2ccc3oc(=O)c4ncn(C)c4c3c2)ccc1Br,-12.1% (inactive)
20,Cc1c(C(=O)N(C)C)sc2c1c(=O)n(-c1ccc(F)cc1)c(=O)n2CC(=O)N(C)c1ccccc1,-2.28% (inactive)
21,CC1=C(C)CC(C(=O)NC(C)CCc2ccccc2)C(C(=O)O)C1 (stereo not drawn),46.8% (active)
22,Cc1ccc2c(=O)c(C(=O)c3ccc(F)cc3)cn(CC(=O)NC3CCCCC3)c2n1,7.98% (inactive)
